Here are results for five molecules from PubChem BioAssay.

Calls of active or inactive are those of the source.

The target of assay [1] is Albumin (Bos taurus) (UniProt P02769). The assay can be described thus: compounds binding labelled BSA control protein – biochemical, small-molecule microarray, Alexa647 label, 635/667 nm fluorescence, artefact control for SMM control protein annotation, profiling panel (AID 1118).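 Note: score merges 667 nm emission intensity and signal-to-noise per printed compound spot.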 Conditions: BSA-A647 binding, fluorescence 635 nm, higher = more signal.
Assay [2] can be described thus: probe aXIP binding to arrayed compounds – biochemical, NeuroSMM set, 635/667 nm fluorescence, primary screen (AID 1119).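 Note: probe is the protein aXip251-270 applied at 1 µg/mL to compound-printed slides; binding of probe to printed compounds measured as 667 nm fluorescence plus signal to noise.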 The following applies: small-molecule microarray, higher = more signal, called active from +8 up or from −8 down.
A short description of assay [3]: probe aNOTCH3 binding on compound microarray – biochemical, small-molecule microarray, 635/667 nm fluorescence, primary screen (AID 1120).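 Note: probe is a biotin-tagged antibody raised against NOTCH3 rather than NOTCH3 protein; score merges spot fluorescence near 667 nm with spot signal to noise.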 The following applies: higher = more signal.
Assay [4] is described as follows: probe aNOTCH2 binding on compound microarray – biochemical, small-molecule microarray, 635/667 nm fluorescence, primary screen (AID 1121).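 Note: score merges feature fluorescence read at 667 nm with its signal to noise.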 Conditions: higher = more signal.
Assay [5] addresses Carbonic anhydrase 2 (Homo sapiens) (UniProt P00918). Put plainly: compounds binding carbonic anhydrase 2 – biochemical, small-molecule microarray, Alexa647-labelled CAII, profiling panel (AID 1122). Conditions: CAII-A647 binding fluorescence, higher = more signal.
The nature of assay [6]: COS7 lysate on small-molecule microarray, probe aHis, 635 nm (AID 1123).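 Note: z-score combines 667nm fluorescence intensity with signal-to-noise per printed compound spot.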 The following applies: COS7 cell lysate, fluorescence, higher = more signal.
The nature of assay [7]: probe aLAP1 signal on lysate-treated microarray – cell lysate, small-molecule microarray, COS7 lysate, primary screen (AID 1124).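 Note: lysate comes from COS7 cells expressing LAP1 and is applied at 0.3 µg/mL; score merges spot fluorescence near 667 nm with signal-to-noise over triplicate slides.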 Conditions: probe aLAP1, fluorescence, higher = more signal.
In assay [8] the test system is Sam68 (KHDRBS1). Put plainly: compounds binding KHDRBS1 protein – biochemical, small-molecule microarray, 635 nm fluorescence, primary screen (AID 1125).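 Note: score merges 667 nm channel intensity with signal to noise over triplicate slides.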 Conditions: higher = more signal.
The test system of assay [9] is Chordin-like protein 2 (CHRDL2). The assay can be described thus: compounds binding chordin-like 2 – biochemical, small-molecule microarray, 635 nm fluorescence, primary screen (AID 1126).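 Note: printed compound slides probed with Chrdl2 protein at 4 µg/mL for 1 h at 4 C; score merges 667 nm emission intensity with signal to noise over three replicate slides.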 Conditions: fluorescence 635 nm, higher = more signal.
Assay [10] deals with Concanavalin-A (Canavalia ensiformis) (UniProt P02866). The assay can be described thus: compounds binding concanavalin A lectin – biochemical, small-molecule microarray, Alexa647 label, 635 nm, artefact control for SMM control protein annotation, primary screen (AID 1127).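 Note: z combines 667 nm emission intensity with signal-to-noise across three replicate slides.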 Conditions: ConA-A647 binding fluorescence, higher = more signal.
The nature of assay [11]: compounds binding Alexa647 anti-His antibody – biochemical, small-molecule microarray, 635 nm fluorescence, artefact control for SMM control protein annotation, primary screen (AID 1128).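 Note: score merges feature fluorescence with signal-to-noise for each printed compound spot.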 The following applies: higher = more signal.
The test system of assay [12] is Human papillomavirus type 1a E7 protein (residues 1-88). Put plainly: HPV1a E7 small-molecule binders, primary screen, biochemical, small-molecule microarray, residues 1-88, 635 nm (AID 1129). The following applies: small-molecule microarray binding, fluorescence 635 nm; higher = more signal.
The target of assay [13] is Focal adhesion kinase 1 (Homo sapiens) (UniProt Q05397). The assay can be described thus: PTK2 protein binding on printed compound slides – biochemical, small-molecule microarray, 635/667 nm fluorescence, BSA, DTT, primary screen (AID 1130).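 Note: composite of spot emission at 667 nm and signal to noise over triplicate slides.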 The following applies: 635 nm fluorescence, higher = more signal.
Assay [14] has as its system Fibrinogen (Alexa647-labelled). Put plainly: Alexa647-fibrinogen binding to printed small molecules – biochemical, small-molecule microarray, 635/667 nm fluorescence, artefact control for SMM control-protein annotation, profiling panel (AID 1131).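 Note: z-score merges 667 nm fluorescence with per-spot signal-to-noise over triplicate slides.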 The following applies: fibrinogen-A647 binding fluorescence, higher = more signal.
The target in assay [15] is Follistatin (Homo sapiens) (UniProt P19883). The assay can be described thus: FST protein binding to printed compounds – biochemical, small-molecule microarray, 635/667 nm fluorescence, primary screen (AID 1132). The following applies: 635 nm fluorescence, higher = more signal.
Assay [16] concerns the target Fibroblast growth factor 2 (Homo sapiens) (UniProt P09038). The assay can be described thus: basic fibroblast growth factor binding to printed compounds – biochemical, small-molecule microarray, 635/667 nm fluorescence, primary screen (AID 1133). The following applies: FGF2, fluorescence 635/667, higher = more signal.
A short description of assay [17]: JC-1 mitochondrial potential readout, lung cancer cells – cell-based, A549, JC-1 fluorescence, basal, 24 h, 100 nL, profiling panel (AID 1138).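 Note: A549 lung adenocarcinoma cells under basal conditions with no added stimulus; test concentration not given here.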 The following applies: higher = more signal.
In assay [18] the test system is Lefty1. Put plainly: Lefty1 protein binding to printed compounds – biochemical, small-molecule microarray, 635/667 nm fluorescence, primary screen (AID 1139). Conditions: fluorescence 635/667, higher = more signal.
Assay [19] relates to wheat germ agglutinin (Triticum aestivum), Alexa647-labelled. Put plainly: Alexa647-WGA lectin binding to printed small molecules – biochemical, small-molecule microarray, 635/667 nm fluorescence, artefact control for SMM control-protein annotation, profiling panel (AID 1140).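 Note: score merges 667 nm feature emission with signal to noise over triplicate slides.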 The following applies: WGA-A647 binding, 635 nm fluorescence, higher = more signal.
In assay [20] the target is Luciferin 4-monooxygenase (Photinus pyralis) (UniProt P08659). The assay can be described thus: inhibition of purified Photinus pyralis luciferase – biochemical, luminescence, purified enzyme, 2006 set, primary screen (AID 1141).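 Note: cell-free assay with purified firefly luciferase at 100 ng per well in PBS; test concentration not given here.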 The following applies: purified firefly luciferase, SteadyGlo luminescence, 30 min; higher = more signal, called active from +8 up or from −8 down.
Luciferin 4-monooxygenase (Photinus pyralis), sequence (P08659 whole entry, looked up): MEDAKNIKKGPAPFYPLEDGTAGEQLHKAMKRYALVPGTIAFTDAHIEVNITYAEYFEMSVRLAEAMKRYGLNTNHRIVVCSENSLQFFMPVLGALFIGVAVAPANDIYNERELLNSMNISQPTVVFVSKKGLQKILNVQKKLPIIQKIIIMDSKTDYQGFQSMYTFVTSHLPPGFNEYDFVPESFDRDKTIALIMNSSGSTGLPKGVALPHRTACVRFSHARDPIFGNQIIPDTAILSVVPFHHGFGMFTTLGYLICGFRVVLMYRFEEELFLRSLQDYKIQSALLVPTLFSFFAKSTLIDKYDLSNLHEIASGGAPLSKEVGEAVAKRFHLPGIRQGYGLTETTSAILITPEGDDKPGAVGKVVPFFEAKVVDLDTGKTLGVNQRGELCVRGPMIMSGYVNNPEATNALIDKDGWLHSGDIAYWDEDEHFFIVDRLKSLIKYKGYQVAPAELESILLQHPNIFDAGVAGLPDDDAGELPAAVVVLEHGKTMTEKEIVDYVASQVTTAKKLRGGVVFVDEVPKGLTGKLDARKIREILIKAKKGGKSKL

Fibroblast growth factor 2 (Homo sapiens), sequence (P09038 whole entry, looked up): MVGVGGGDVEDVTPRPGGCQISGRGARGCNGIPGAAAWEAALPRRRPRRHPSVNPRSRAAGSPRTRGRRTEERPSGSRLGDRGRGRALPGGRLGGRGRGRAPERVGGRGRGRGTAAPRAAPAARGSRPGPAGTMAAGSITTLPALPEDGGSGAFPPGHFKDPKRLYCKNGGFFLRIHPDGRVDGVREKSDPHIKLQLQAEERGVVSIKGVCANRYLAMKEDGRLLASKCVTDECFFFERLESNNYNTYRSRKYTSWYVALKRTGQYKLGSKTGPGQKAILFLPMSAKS
Concanavalin-A (Canavalia ensiformis), sequence (P02866 whole entry, looked up): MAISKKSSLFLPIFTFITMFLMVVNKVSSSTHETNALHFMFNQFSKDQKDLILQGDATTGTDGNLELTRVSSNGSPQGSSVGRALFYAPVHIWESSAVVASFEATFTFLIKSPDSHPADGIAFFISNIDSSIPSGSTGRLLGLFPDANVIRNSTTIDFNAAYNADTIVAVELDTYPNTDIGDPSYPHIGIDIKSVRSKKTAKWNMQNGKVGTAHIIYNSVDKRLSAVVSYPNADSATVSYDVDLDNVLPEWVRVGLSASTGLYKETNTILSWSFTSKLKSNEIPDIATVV
Follistatin (Homo sapiens), sequence (P19883 whole entry, looked up): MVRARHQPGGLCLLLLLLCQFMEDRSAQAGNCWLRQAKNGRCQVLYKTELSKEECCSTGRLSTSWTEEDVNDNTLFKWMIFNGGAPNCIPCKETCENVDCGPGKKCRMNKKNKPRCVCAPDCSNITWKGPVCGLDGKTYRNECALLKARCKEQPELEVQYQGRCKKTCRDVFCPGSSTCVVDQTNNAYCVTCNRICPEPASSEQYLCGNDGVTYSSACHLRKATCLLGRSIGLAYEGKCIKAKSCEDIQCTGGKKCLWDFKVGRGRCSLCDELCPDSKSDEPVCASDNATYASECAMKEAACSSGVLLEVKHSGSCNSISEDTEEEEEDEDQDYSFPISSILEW
Focal adhesion kinase 1 (Homo sapiens), sequence (Q05397 whole entry, looked up): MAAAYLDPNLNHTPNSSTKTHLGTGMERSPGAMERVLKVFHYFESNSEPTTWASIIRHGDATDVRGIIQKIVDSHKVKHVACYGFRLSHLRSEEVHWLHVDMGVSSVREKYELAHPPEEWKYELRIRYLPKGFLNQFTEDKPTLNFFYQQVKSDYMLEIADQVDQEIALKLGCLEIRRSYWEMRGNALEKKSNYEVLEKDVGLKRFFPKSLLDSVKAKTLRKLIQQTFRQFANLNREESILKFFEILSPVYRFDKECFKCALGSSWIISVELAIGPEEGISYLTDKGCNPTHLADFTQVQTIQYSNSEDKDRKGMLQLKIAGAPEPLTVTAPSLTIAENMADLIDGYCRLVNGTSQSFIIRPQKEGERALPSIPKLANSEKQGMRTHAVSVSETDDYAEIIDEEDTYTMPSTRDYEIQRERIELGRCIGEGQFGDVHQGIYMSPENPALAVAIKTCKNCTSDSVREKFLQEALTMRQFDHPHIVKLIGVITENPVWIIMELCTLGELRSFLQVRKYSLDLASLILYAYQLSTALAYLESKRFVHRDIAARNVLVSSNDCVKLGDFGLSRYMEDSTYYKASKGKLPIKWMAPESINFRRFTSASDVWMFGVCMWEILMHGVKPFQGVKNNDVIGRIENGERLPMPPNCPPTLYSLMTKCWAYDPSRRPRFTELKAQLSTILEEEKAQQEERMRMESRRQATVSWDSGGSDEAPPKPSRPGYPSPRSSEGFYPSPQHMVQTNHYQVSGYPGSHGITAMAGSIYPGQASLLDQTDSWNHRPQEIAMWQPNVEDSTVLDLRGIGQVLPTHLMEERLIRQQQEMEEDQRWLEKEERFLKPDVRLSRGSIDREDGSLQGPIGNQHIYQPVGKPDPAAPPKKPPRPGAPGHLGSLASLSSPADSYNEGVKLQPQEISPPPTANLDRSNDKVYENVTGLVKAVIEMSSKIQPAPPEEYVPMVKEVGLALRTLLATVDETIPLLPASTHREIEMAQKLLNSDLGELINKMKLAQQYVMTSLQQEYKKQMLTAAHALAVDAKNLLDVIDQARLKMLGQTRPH
Albumin (Bos taurus), sequence (P02769 whole entry, looked up): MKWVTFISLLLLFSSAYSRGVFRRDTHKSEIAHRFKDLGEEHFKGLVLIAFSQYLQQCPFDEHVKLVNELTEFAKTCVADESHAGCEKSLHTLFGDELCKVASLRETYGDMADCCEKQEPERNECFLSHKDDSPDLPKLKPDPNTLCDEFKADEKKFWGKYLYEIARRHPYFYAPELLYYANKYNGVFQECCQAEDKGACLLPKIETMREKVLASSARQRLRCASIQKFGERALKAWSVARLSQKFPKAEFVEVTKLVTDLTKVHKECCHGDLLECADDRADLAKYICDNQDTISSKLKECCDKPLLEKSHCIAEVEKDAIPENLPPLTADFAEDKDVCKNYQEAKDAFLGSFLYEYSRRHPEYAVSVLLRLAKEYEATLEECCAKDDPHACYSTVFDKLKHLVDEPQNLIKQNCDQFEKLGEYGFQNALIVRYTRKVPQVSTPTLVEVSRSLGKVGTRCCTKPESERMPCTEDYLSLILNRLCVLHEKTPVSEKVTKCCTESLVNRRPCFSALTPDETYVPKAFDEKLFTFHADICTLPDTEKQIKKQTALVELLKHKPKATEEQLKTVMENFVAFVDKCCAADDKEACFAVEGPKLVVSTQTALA

Take `COc1ccc([Si](C)(C)[C@@H]2[C@@H](CCO)O[C@]3(C(=O)N(Cc4ccccc4)c4ccc(N(C=O)c5ccccc5)cc43)[C@H]2C)cc1`: the composite z-score is 0.624 in assay [1]; -0.159 in assay [3]; -0.0682 in assay [4]; 0.497 in [5]; 0.937 in [6]; 0.719 in [7]. Besides, the composite z-score is 0.601 in [8]; -0.15 in assay [9]; 0.762 in [10]; 1.24 in assay [11]; 0.0244 in [12]; -0.205 in [13]. Besides, the composite z-score amounted to 0.181 in [14]; 1.08 in assay [15]; 0.614 in assay [16]; 0.497 in [18]; 0.467 in assay [19]. Also, the composite Z-score in [2] was 1.04 (inactive). Besides, the z-score in assay [17] is -0.276; in assay [20], -0.301 (inactive).

Take `CN1C(=O)C2C=CC(C(O)C=Cc3ccc([N+](=O)[O-])cc3)N(N3CCCCC3)C2C1=O` (stereo not given): the composite z-score in assay [1] was determined as 0.933; in assay [3], 1.03; in assay [4], 0.713; in [5], 0.766; in [6] it was 2.1; in assay [7], 1.52. The composite z-score stood at 1.31 in assay [8]; 0.57 in assay [9]; 1.2 in assay [10]; 1.25 in assay [11]; 1.2 in [12]; 0.518 in assay [13]. For the same molecule, the composite z-score in assay [14] was 0.966; in [15], 1.4; in assay [16], 0.544; in assay [18], 0.393; in assay [19], 1.28. Also, the composite Z-score in assay [2] is 0.693 (inactive). For the same molecule, the z-score in assay [17] is 0.39; in [20], -1.79 (inactive).

As to `C=CCC(OC(C)=O)[C@@H]1[C@@H](N(Cc2ccc(-c3cccc(C(F)(F)F)c3)o2)C(=O)Cc2ccc(OC)cc2)c2cc(OCCCO)ccc2N1C(=O)Cc1ccc(OC)cc1` (stereo not given in full), the composite z-score in [1] was 0.478; in assay [3] it was -0.193; in assay [4] it was -0.193; in assay [5], 0.158; in assay [6], 0.043; in assay [7], -0.39. For the same molecule, the composite z-score in [8] was -0.399; in [9], 0.292; in [10], -0.947; in [11] it was -0.381; in [12], -1.04; in [13] it was -0.127. Besides, the composite z-score in assay [14] was -1.31; in assay [15], 0.544; in [16], 0.283; in [18], -0.0334; in [19], 0.0267. In addition, the composite Z-score in assay [2] is -0.784 (inactive). Also, the z-score in assay [17] was 0.212; in assay [20] it was 0.781 (inactive).

For the molecule `COc1ccc([Si](C)(C)[C@@H]2[C@@H](CCn3cc([C@H](O)c4ccccc4)nn3)O[C@]3(C(=O)N(C)c4ccccc43)[C@H]2C)cc1`, the composite z-score in assay [1] is 0.718; in assay [3], -0.175; in assay [4], -0.19; in assay [5], 0.494; in [6], 0.613; in [7] it was 0.0014. Moreover, the composite z-score in [8] is 0.302; in assay [9], -0.13; in assay [10] it was 0.44; in [11], 0.214; in [12], 0.991; in assay [13], 0.227. In addition, the composite z-score in assay [14] is -0.892; in [15], 0.0274; in assay [16] it was 0.283; in assay [18], 0.57; in assay [19] it was 0.0783. Further, the composite Z-score in [2] was 0.19 (inactive). For the same molecule, the results for the z-score in assay [17] and in [20] were -0.0374 and 0.431 (inactive), respectively.

As for `C=C(COC)/C(=C/C[C@H](OC(C)=O)c1ccccc1OCCO)c1cnc2ccccc2c1`, the composite z-score in [1] is 0.185; in assay [3] it was -0.0044; in [4], -0.14; in assay [5] it was 0.648; in [6], 0.649; in [7] it was -0.186. For the same molecule, the composite z-score is 1.06 in [8]; 1 in [9]; 0.49 in assay [10]; 1.91 in assay [11]; 0.977 in [12]; 0.528 in [13]. The composite z-score in assay [14] is 0.325; in [15], 1.29; in assay [16] it was 0.394; in assay [18], 0.814; in assay [19] it was 0.666. Besides, the composite Z-score in [2] is 0.115 (inactive). Besides, the z-score in assay [17] was 0.0177; in [20] it was 0.0631 (inactive).
